From the supplement of paper PMC5734697

Tested on: Caenorhabditis elegans
Experiment: growth (movement index) relative to DMSO control, secondary screen (log2 fold change); higher = more growth (less anthelmintic activity)
Settings: 10 µM, 5 days, 20 °C, stage: L1 start
Description: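 C. elegans growth assay: synchronised L1 larvae (~20 per well) in S-complete medium with HB101 E. coli were grown in 96-well plates with Pathogen Box compound at 10 µM (1% DMSO) for 5 days at 20 °C. Motility/growth was quantified by whole-plate movie imaging (INVAPP/Paragon movement index). The score is the log2 fold change of the median movement of 5 replicate wells (on different plates) relative to DMSO-only wells. The secondary screen retested the top 20 hits with the same library material (n = 5, 10 µM).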

**Q.** For `CC1(C)OB(O)c2ccc(C3=NOC(c4cc(Cl)c(F)c(Cl)c4)(C(F)(F)F)C3)cc21` (configuration not stated), which “growth (log2)” value is on record?
**A.** Its value is -0.316.

**Q.** `CCc1nn(C)c(C(=O)NCc2ccc(Oc3ccc(C)cc3)cc2)c1Cl` was tested. Which “growth (log2)” value did it give?
**A.** Its value is -10.6.
